Records with an inconclusive call do not appear. Where a call stands in place of a potency, no number is given. The source made the active and inactive calls. Unless noted, calls come from the whole dose curve.
Columns and labels:
[1] = Nuclear factor erythroid 2-related factor 2/antioxidant responsive element (Nrf2/ARE) small molecule agonists: qHTS cell viability counter screen in human keratinocytes (AID 1919968; active = well fitted cell-killing curve with a large enough effect in the repeat runs; note: nearly all actives have a fitted effect of over 55% in size)
How it was run: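 HaCaT ARE reporter line, 1,500 cells/well; 5 h settle, 37 C/5% CO2; cpd in DMSO pinned; 23 h exposure; CellTiter-Fluor, 1 h; fluorescence.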

[2] = Nuclear factor erythroid 2-related factor 2/antioxidant responsive element (Nrf2/ARE) small molecule agonists: luciferase reporter gene qHTS assay in human keratinocytes (AID 1919969); note: nearly all actives have a fitted effect of over 35% in size; note: potency is the fitted concentration of half-maximal effect
[3] = target: Gonadotropin-releasing hormone receptor (Homo sapiens) (UniProt P30968); experiment: Human gonadotropin-releasing hormone receptor (GnRHR) small molecule agonists, calcium flux assay in GnRHR-HEK293 cells (AID 1920063); note: nearly all actives have a fitted effect of over 35% in size
How it was run: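 GnRHR-HEK293, 1500 cells/well, 18 h 37 C/5% CO2; Ca dye 1 h 37 C; cpd pinned (DMSO), agonist mode; kinetic FL 480/540, 3 min, 1 s reads; 15 conc, n=3.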

[4] = G protein-coupled receptor (GPCR) small molecule agonists, calcium flux assay: HEK293 wild type cell line counter screen (AID 1920065)
How it was run: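 Kinetic fluorescence at Ex/Em 480/540, recorded every second over 3 min, served as the read-out after compound addition. Each compound was tested at 15 concentrations in triplicate on cells pre-loaded with calcium dye for 1 h.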

[5] = p53 small molecule agonists, cell-based qHTS assay with human liver microsomes (AID 1963577)
How it was run: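 Fluorescence of the beta-lactamase reporter in p53RE-bla cells, detected with LiveBLAzer substrate (2 h, room temperature, dark), served as the read-out after 16 h compound exposure at 37 C with human liver microsomes and NADPH, each 0.5 mg/mL final.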

[6] = p53 small molecule agonists, cell-based qHTS assay with rat liver microsomes (AID 1963578)
How it was run: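 Cells carrying a p53 response element–beta-lactamase reporter were plated and rested 5 h, then dosed with compound in DMSO plus rat liver microsomes and NADPH, each at 0.5 mg/mL final. After 16 h at 37 C, LiveBLAzer substrate was added for 2 h.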

[7] = p53 small molecule agonists, cell-based qHTS assay with human liver microsomes: qHTS cell viability counter screen (AID 1963579); note: nearly all actives have a fitted effect of over 45% in size
How it was run: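 Cytotoxicity counter screen: p53RE-bla, 4,000 cells/well; 5 h settle, 37 C/5% CO2; cpd + HLM 0.5 mg/mL + NADPH 0.5 mg/mL (final); 16 h, 37 C; CellTiter-Glo, 30 min RT, luminescence.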

[8] = p53 small molecule agonists, cell-based qHTS assay with rat liver microsomes: qHTS cell viability counter screen (AID 1963580); note: nearly all actives have a fitted effect of over 45% in size
How it was run: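 Intracellular ATP, by CellTiter-Glo luminescence, defines viability. HCT-116 p53RE-bla cells, 4,000 per well, were compound-treated in the presence of rat liver microsomes and NADPH for 16 h at 37 C.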

[9] = p53 small molecule agonists, cell-based qHTS assay: qHTS cell viability counter screen (AID 1963581); note: nearly all actives have a fitted effect of over 45% in size
How it was run: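 HCT-116 p53RE-bla cells, 4,000/well, plated 5 h before compound pin transfer; 16 h at 37 C; bla substrate 2 h RT; then CellTiter-Glo, 30 min RT, luminescence.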

[10] = p53 small molecule agonists, cell-based qHTS assay (AID 1963582; active = well fitted activation curve with a large enough effect in the signal ratio in the repeat runs, not every such curve was filed as active; the % refers to the signal ratio)
How it was run: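 Reporter line: p53RE-bla. Pre-incubation 5 h, 37 C, 5% CO2; compound (DMSO, pin tool) 16 h, 37 C; B/G FRET substrate 2 h RT; fluorescence intensity read.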

[11] = target: 5-hydroxytryptamine receptor 2A (Homo sapiens) (UniProt P28223); experiment: 5-hydroxytryptamine receptor 2A (HTR2A) small molecule antagonists, cell-based qHTS assay (AID 1963586); note: nearly all actives have a fitted effect of over 45% in size
How it was run: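 Antagonist-mode intracellular calcium assay: DOI (4 nM) added after 5 min compound pre-incubation at room temperature to dye-loaded HTR2A-CHO cells. Fluorescence followed for 3 min, sampled every second.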

[12] = target: 5-hydroxytryptamine receptor 2A (Homo sapiens) (UniProt P28223); experiment: 5-hydroxytryptamine receptor 2A (HTR2A) small molecule agonists, cell-based qHTS assay (AID 1963587); note: nearly all actives have a fitted effect of over 30% in size
How it was run: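 Kinetic calcium-flux fluorescence (2 min, 1 sec intervals) after compound addition in agonist mode. HTR2A-CHO cells were cultured 18 h, then dye-loaded 1 h at 37 C.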

[13] = target: Muscarinic acetylcholine receptor M1 (Homo sapiens) (UniProt P11229); experiment: Cholinergic receptor muscarinic 1 (CHRM1) small molecule antagonists, cell-based qHTS assay (AID 1963588); note: nearly all actives have a fitted effect of over 40% in size
How it was run: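 CHRM1-CHO calcium-flux assay, antagonist mode. Cells were seeded 18 h, dye-loaded 1 h at 37 C and given compound for 5 min at RT, then acetylcholine was added at 50nM. FDSS fluorescence was read 3 min; 15 concentrations, three runs.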

[14] = target: Muscarinic acetylcholine receptor M1 (Homo sapiens) (UniProt P11229); experiment: Cholinergic receptor muscarinic 1 (CHRM1) small molecule agonists, cell-based qHTS assay (AID 1963589); note: nearly all actives have a fitted effect of over 35% in size
How it was run: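 Human M1 in stable CHO line; 18 h plating, 1 h dye load 37 C; cpd added (agonist mode); Ca2+ fluorescence kinetic read, 1 s intervals; 15 conc, 3 runs.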

[15] = cAMP Responsive Elements (CRE) small molecule agonists, cell-based qHTS assay (AID 1963590)
How it was run: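 HEK 293T CRE-bla, 2,000 cells/well, 18 h preincubation 37 C/5% CO2; cpds (DMSO) pinned, 3 h; LiveBLAzer B/G FRET substrate, 2 h RT.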

[16] = cAMP Responsive Elements (CRE) small molecule antagonists, cell-based qHTS assay (AID 1963591; active = well fitted inhibition curve with a large enough effect in the signal ratio in the repeat runs, not every such curve was filed as active; the % refers to the signal ratio)
How it was run: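 Beta-lactamase reporter read by FRET substrate (LiveBLAzer B/G) after 2 h at room temperature. CRE-bla HEK293T cells had received compound plus 0.25 uM (final) NKH477 for 3 h at 37 °C.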

[17] = target: Beta-2 adrenergic receptor (Homo sapiens) (UniProt P07550); experiment: Adrenergic beta2 receptor (ADRB2) small molecule antagonists, cell-based qHTS assay (AID 1963592); note: series mostly up to about 92 µM; nearly all actives have a fitted effect of over 50% in size
How it was run: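 Cells (CHO, stable ADRB2 overexpression) incubated 18-20hr at 37C; compounds added from DMSO; agonist mix (1nM isoproterenol, 100uM IBMX, 25uM Ro-20-1724) added; 0.5hr RT; d2-cAMP and anti-cAMP-cryptate added; 1hr RT; 665/615 nm read.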

[18] = target: D(2) dopamine receptor (Homo sapiens) (UniProt P14416); experiment: Dopamine D2 receptor (DRD2) small molecule agonists, cell-based qHTS assay (AID 1963594); note: nearly all actives have a fitted effect of over 35% in size
How it was run: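 cAMP accumulation in DRD2-HEK293 cells measured by HTRF after 1 h detection; compounds added 10 min before NKH477 (200nM […]) forskolin-analogue stimulation, 30 min at room temperature, with Ro20-1724 present at 0.1 mM final.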

[19] = target: Beta-2 adrenergic receptor (Homo sapiens) (UniProt P07550); experiment: Adrenergic beta2 receptor (ADRB2) small molecule agonists, cell-based qHTS assay (AID 1963593);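 note: CHO cells stably overexpressing human ADRB2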
How it was run: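 CHO cells stably over-expressing ADRB2 were plated overnight at 37C, then dosed with compounds plus a stimulation mix containing 100uM IBMX and 25uM Ro-20-1724 for 0.5hr at room temperature. cAMP was measured by HTRF competition, 1hr.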

[20] = target: D(2) dopamine receptor (Homo sapiens) (UniProt P14416); experiment: Dopamine D2 receptor (DRD2) small molecule antagonists, cell-based qHTS assay (AID 1963595; active = well fitted inhibition curve with a large enough effect in the signal ratio in the repeat runs, with a control signal flat; the % refers to the signal ratio)
How it was run: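 HEK293 cells stably expressing DRD2 were preincubated with 0.1 mM Ro20-1724, then with compound for 10 min at room temperature. Cells were stimulated with 200 nM NKH477 plus 12 nM quinpirole for 30 min, and cAMP was read by HTRF.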

Chain of Gonadotropin-releasing hormone receptor (Homo sapiens) (P30968 whole entry, looked up): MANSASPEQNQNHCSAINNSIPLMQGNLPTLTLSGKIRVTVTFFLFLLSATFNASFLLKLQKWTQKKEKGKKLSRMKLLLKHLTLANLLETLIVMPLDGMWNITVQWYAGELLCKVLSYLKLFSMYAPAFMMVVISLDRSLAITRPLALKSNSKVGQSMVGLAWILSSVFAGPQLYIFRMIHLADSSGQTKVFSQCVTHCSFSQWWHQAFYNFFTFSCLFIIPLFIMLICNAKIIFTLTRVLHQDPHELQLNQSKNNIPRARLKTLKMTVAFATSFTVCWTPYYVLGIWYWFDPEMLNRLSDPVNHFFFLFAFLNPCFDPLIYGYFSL
Chain of Muscarinic acetylcholine receptor M1 (Homo sapiens) (P11229 whole entry, looked up): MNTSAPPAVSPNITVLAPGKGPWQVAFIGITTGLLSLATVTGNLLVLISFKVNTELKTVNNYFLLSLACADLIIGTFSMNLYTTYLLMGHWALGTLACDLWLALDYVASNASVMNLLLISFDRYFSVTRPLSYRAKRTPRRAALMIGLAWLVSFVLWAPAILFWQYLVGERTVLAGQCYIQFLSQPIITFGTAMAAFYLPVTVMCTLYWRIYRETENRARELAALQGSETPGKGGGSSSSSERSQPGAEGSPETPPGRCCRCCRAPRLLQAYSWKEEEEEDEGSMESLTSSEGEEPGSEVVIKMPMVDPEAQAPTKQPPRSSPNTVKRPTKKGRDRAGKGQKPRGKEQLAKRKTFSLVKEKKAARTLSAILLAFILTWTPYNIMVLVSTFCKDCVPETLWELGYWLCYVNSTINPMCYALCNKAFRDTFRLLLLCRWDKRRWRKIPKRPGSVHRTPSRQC
Chain of D(2) dopamine receptor (Homo sapiens) (P14416 whole entry, looked up): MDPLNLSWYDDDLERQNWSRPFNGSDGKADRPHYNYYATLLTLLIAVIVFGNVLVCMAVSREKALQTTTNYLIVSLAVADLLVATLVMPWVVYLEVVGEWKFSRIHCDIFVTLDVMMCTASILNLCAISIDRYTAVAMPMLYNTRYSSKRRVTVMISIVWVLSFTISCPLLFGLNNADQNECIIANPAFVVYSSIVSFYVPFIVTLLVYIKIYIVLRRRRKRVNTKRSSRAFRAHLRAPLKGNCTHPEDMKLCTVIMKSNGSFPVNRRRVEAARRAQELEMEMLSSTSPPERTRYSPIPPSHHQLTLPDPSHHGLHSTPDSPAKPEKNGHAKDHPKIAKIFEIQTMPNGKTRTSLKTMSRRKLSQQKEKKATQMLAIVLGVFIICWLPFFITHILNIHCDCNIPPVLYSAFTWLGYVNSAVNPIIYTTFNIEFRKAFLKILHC
Chain of 5-hydroxytryptamine receptor 2A (Homo sapiens) (P28223 whole entry, looked up): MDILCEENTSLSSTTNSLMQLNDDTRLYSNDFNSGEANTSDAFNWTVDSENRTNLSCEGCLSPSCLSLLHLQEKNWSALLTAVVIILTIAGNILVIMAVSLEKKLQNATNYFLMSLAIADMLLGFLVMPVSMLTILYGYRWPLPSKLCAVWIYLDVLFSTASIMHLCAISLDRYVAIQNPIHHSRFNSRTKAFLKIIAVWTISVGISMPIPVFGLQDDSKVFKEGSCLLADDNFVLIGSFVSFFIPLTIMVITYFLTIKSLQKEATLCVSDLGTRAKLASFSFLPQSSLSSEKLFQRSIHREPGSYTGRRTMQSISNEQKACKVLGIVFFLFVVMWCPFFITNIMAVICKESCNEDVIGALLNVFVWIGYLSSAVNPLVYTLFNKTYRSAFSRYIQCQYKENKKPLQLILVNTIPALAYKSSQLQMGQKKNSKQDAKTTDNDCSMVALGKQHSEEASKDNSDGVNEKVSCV
Chain of Beta-2 adrenergic receptor (Homo sapiens) (P07550 whole entry, looked up): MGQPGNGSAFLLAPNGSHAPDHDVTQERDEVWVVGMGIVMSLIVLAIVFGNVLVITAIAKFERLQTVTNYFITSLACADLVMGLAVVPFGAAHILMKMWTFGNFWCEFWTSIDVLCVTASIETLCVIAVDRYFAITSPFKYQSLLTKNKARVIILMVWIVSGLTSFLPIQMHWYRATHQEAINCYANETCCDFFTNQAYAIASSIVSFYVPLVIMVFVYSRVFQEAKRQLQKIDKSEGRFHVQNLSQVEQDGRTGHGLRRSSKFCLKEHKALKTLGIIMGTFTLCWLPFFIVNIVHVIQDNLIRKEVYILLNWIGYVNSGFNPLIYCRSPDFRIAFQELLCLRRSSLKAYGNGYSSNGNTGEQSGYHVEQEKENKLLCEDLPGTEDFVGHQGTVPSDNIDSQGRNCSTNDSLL

SMILES	Potency [1]	Potency [2]	Potency [3]	Potency [4]	Potency [5]	Potency [6]	Potency [7]	Potency [8]	Potency [9]	Potency [10]	Potency [11]	Potency [12]	Potency [13]	Potency [14]	Potency [15]	Potency [16]	Potency [17]	Potency [18]	Potency [19]	Potency [20]
c1ccc(CNc2ncnc3c2ncn3C2CCCCO2)cc1 (stereo not drawn)	inactive	1.72 µM (active)	inactive	inactive	inactive	inactive	inactive	inactive	inactive	inactive	inactive	inactive	inactive	inactive	inactive	inactive	inactive	inactive	–	–
CCNc1cc(O)ccc1C	inactive	inactive	inactive	inactive	inactive	inactive	inactive	inactive	inactive	inactive	inactive	inactive	inactive	inactive	–	inactive	inactive	inactive	inactive	–
CC(C)=CCC[C@H](C)CC=O	inactive	inactive	inactive	inactive	inactive	inactive	inactive	inactive	inactive	inactive	–	–	–	–	inactive	inactive	inactive	inactive	inactive	inactive
CC1=CCC(C(C)C)=CC1	inactive	inactive	inactive	inactive	inactive	inactive	inactive	inactive	inactive	inactive	inactive	inactive	inactive	inactive	inactive	inactive	inactive	inactive	–	inactive
CN(C)N=Nc1ccccc1	inactive	inactive	inactive	inactive	inactive	inactive	inactive	inactive	inactive	inactive	inactive	inactive	inactive	inactive	inactive	–	inactive	inactive	inactive	inactive
CCO/C([O-])=N/c1c[n+](N2CCOCC2)no1	inactive	inactive	inactive	inactive	inactive	inactive	inactive	inactive	inactive	inactive	inactive	inactive	inactive	–	inactive	inactive	inactive	inactive	inactive	inactive
O=C(O[C@@H]1Cc2c(O)cc(O)cc2O[C@@H]1c1cc(O)c(O)c(O)c1)c1cc(O)c(O)c(O)c1	inactive	inactive	inactive	inactive	inactive	inactive	inactive	inactive	inactive	inactive	inactive	inactive	inactive	inactive	inactive	inactive	inactive	inactive	–	inactive

From PubChem BioAssay (Tox21)
